SMILES strings stand for the structures. Out of some 220,000 compounds screened, about 530 (0.24%) were called active. What follows is part of a selection rich in actives, with near analogues and random picks from the rest. Entries with a potency or affinity are not part of this list. Unmarked numbers belong to inactive results. No stated cut-off is given here; in the data, active means inhibition above about 13%; inconclusive means no clear call, values can overlap the other calls; inactive means below that.

The term inhibition denotes the change of the read-out against control, counted positive when it falls.

The target of this experiment is Bifunctional protein GlmU (Mycobacterium tuberculosis (strain ATCC 25618 / H37Rv)) (UniProt P9WMN3). As to the kind of experiment: inhibition of mycobacterial GlmU enzyme – biochemical, glucosamine-1-phosphate acetyltransferase (AID 1376).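 Further: 0% = complete reaction with vehicle and 100% = reaction without substrate.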 The following applies: M. tuberculosis GlmU acetyltransferase enzyme assay; stronger effect = higher value;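 tested at 30 µM in the primary screen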.
Chain of Bifunctional protein GlmU (Mycobacterium tuberculosis (strain ATCC 25618 / H37Rv)) (P9WMN3 whole entry, looked up): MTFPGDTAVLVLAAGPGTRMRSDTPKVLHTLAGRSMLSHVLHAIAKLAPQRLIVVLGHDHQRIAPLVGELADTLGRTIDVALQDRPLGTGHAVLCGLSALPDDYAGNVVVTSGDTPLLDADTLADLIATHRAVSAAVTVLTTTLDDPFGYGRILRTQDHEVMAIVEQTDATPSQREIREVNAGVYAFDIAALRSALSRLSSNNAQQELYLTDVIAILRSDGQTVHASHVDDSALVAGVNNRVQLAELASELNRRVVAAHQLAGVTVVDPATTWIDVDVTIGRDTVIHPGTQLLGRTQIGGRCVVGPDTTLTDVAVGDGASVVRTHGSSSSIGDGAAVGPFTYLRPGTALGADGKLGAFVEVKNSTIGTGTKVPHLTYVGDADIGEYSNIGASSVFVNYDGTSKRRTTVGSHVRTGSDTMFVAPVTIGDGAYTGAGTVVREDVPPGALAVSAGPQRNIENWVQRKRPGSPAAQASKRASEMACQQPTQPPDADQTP
Consider `CCO/C(C)=C1/SC(=S)NC1=O`, for which the inhibition is -6.59%.

Regarding `Cc1ccc(-c2nc(SCC(=O)NCC3CCCO3)c(-c3ccc(C)cc3)[nH]2)cc1` (stereo not drawn), the inhibition is -0.94%.

Consider `CCOC(=O)C1Nc2ccc(OC(F)(F)F)cc2C2C=CCC12` (stereo not drawn), for which the inhibition is 1.1%.

As for `O=C(Nc1ccc(N2CCOCC2)cc1)c1ccc2nc(-c3ccco3)c(-c3ccco3)nc2c1`, the inhibition was 10.1%.

As to `Cc1cc(C)c2nc(SCCc3ccccc3)nc(C)c2c1`, the inhibition was 6.08%.

Regarding `CC(C)(C)NC(=S)Nc1ccc(Nc2ccccc2)cc1`, the inhibition is 13.4% (active).

Take `COc1cc(/C=C(\C#N)c2nc3ccc(C)cc3[nH]2)c([N+](=O)[O-])cc1OC`: the inhibition was 2.93%.

For `O=C1C2C(c3ccccc3)=NN(c3ccccc3)C2C(=O)N1c1ccccc1` (stereo not drawn), the inhibition was 0.94%.

With `CCCc1ccc(C(=O)NNc2cc(Cl)ccc2Cl)cc1`, the inhibition was 2.48%.

On to `CN(C)c1ccc(/C=C/c2ccc3c4ccccc4ccc3[n+]2-c2ccccc2)cc1`, for which the inhibition is 41% (active).

For `CCOC(=O)COc1cnc2ccccc2n1`, the inhibition was 1.75%.

In the case of `N#CC(C#N)=Cc1cccn1-c1ccc(C(=O)O)cc1`, the inhibition is 13.8% (active).

As for `O=C(O)c1cc(O)c2c(c1)C(=O)c1cccc(O)c1C2=O`, the inhibition is 0.69%.

Regarding `Cc1c(C(=O)NCc2cccnc2)sc2ncn(CC(=O)N3CCCCC3C)c(=O)c12` (stereo not drawn), the inhibition is -7.32%.

Turning to `COc1cc(/C=C2/SC(=Nc3ccc(O)cc3)NC2=O)cc(OC)c1O`, the inhibition is 7%.

For the compound `Cc1ccc(C(=O)COC(=O)CNC(=O)C(c2ccccc2)c2ccccc2)cc1[N+](=O)[O-]`, the inhibition was 30.6% (active).

Take `Cn1ccnc1Sc1cc(NCCCO)c([N+](=O)[O-])c2nonc12`: the inhibition was 3.47%.

In the case of `CCn1c(=O)c2c(nc3n2CCN3c2ccccc2)n(C)c1=O`, the inhibition is -6.14%.

On to `O=C(Nc1ccc(SC(F)F)cc1)c1ccc(F)cc1`, for which the inhibition is 2.04%.

Take `CNC(=O)COC(=O)c1cc2c(s1)CCCC2`: the inhibition is -3.54%.

As for `O=C(CSc1nnc(-c2ccc(OC(F)F)cc2)o1)NCc1cccs1`, the inhibition is -1.34%.

In the case of `Cc1cc(C)c(NC(=O)COC(=O)c2cccc3c2C(=O)c2ccccc2C3=O)c(C)c1`, the inhibition is 3.23%.

For the compound `O=C(N/N=C\c1ccccn1)C1c2ccccc2Oc2ccccc21`, the inhibition was -4.47%.

As for `CCOc1cc(/C=C2/C(=O)ON=C2C)ccc1OCc1ccccc1F`, the inhibition was -0.49%.

For the compound `COc1ccc2c(c1)c(C(=O)CN1CCOCC1)c(C)n2C`, the inhibition is 5.7%.

For `O=C(O)CCCCC1SCC2NC(=O)NC21` (stereo not drawn), the inhibition was -2%.

As for `O=C(O)CNC(=O)C(Cc1ccccc1)NC(=O)OCc1ccccc1` (stereo not drawn), the inhibition is 2.74%.

Turning to `O=C(NCC1CCCO1)c1nc2c(nnn2Cc2ccc(F)cc2)c(=O)[nH]1` (stereo not drawn), the inhibition was 13.4% (active).

In the case of `Cc1ccc(C)c2[nH]c(=O)c(CN(Cc3ccc4c(c3)OCO4)Cc3nnnn3Cc3ccco3)cc12`, the inhibition is 2.41%.

`O=C(NCc1cccs1)c1csc2c1CCCCC2`: the inhibition was 1.69%.

For `O=C(Nc1cccc([N+](=O)[O-])c1)c1ccccc1`, the inhibition is -2.61%.

On to `O=C(O)c1cccc(S(=O)(=O)N2CCN(C(c3ccccc3)c3ccccc3)CC2)c1`, for which the inhibition was -1.93%.

Consider `COc1cccc(-c2nnc(SCCC(=O)O)n2C)c1`, for which the inhibition was -2.35%.

`O=C(NCc1ccc2c(c1)OCO2)c1cc(-c2ccc(Cl)cc2Cl)on1`: the inhibition was -0.34%.

As for `CC1CCc2c(sc3ncnc(NS(=O)(=O)c4cccs4)c23)C1` (stereo not drawn), the inhibition was 0.41%.

For `Cc1cc2nc(=O)c(/C=C3\C=Nc4ccccc43)c(N)n2o1`, the inhibition was -5.38%.

`Cc1cc(C)nc(Sc2ccc(/C=C(\C#N)C(N)=O)o2)n1`: the inhibition is 3.14%.

Turning to `O=C(OCC1O[C@@H](OC(=O)c2cc(O)c(O)c(O)c2)[C@@H](OC(=O)c2cc(O)c(O)c(O)c2)[C@@H](OC(=O)c2cc(O)c(O)c(O)c2)[C@@H]1OC(=O)c1cc(O)c(O)c(O)c1)c1cc(O)c(O)c(O)c1` (stereo partly drawn), the inhibition was 7.78%.

Regarding `COc1ccc(S(=O)(=O)NC2CC(C)(C)NC(C)(C)C2)c(C)c1C`, the inhibition is 13.6% (active).

Regarding `CC1=C(C(=O)OCc2ccccc2)C(c2ccsc2)NC(=O)N1C` (stereo not drawn), the inhibition is 0.99%.

For `CC(C)(O)C#Cc1ccc(CN2CCN(Cc3ccccc3)C(CCO)C2)s1` (stereo not drawn), the inhibition was 3.34%.

On to `CC(Nc1nc(-c2ccc3c(c2)NC(=O)CO3)cs1)c1ccccc1` (stereo not drawn), for which the inhibition was -7.09%.

As for `O=C1CSC(=Nc2cccc(Cl)c2Cl)N1Cc1cccnc1`, the inhibition was 1.06%.

For the compound `Cc1ccc(N2NC(=O)/C(=C/c3ccc(-c4ccc(Cl)c(C(=O)O)c4)o3)C2=O)cc1`, the inhibition is 7.4%.

With `COc1ccccc1NC(=O)Cn1c(CN2CCCCC2)nc2ccccc2c1=O`, the inhibition is 0.52%.

As for `Cn1c(SCC(=O)N2CCOCC2)nnc1-c1ccc2ncccc2c1`, the inhibition was 13.7% (active).

For `CCCCNc1ccc(C(=O)O)cc1`, the inhibition is -0.8%.

In the case of `O=S(=O)(Nn1c(O)c(C=C2N=c3ccccc3=N2)sc1=S)c1ccccc1`, the inhibition is 7.14%.

With `COc1ccc(CN(CC2CCC(C(=O)O)CC2)C(=S)Nc2ccc(C)c(Cl)c2)cc1` (stereo not drawn), the inhibition is 5.02%.

For the compound `CCCSC1=N/C(=C\c2ccc([N+](=O)[O-])o2)C(=O)S1`, the inhibition is 21.6% (active).

In the case of `OCCNc1nc(Nc2ccccc2Cl)nc(N2CCCC2)n1`, the inhibition was 2.46%.

With `CC(=O)N1CCC(=NNC(=O)CSc2cc(C)c(Br)cc2C)CC1`, the inhibition was -1.13%.

For the compound `CCOc1ccc(NC(=O)CSc2n[nH]c(N)n2)c([N+](=O)[O-])c1`, the inhibition is 0.6%.

In the case of `COc1ccc(OCCCC(=O)Nc2cc([N+](=O)[O-])ccc2C)cc1`, the inhibition was 0.05%.

Regarding `Cc1c(C(=O)OCCOc2ccccc2)[nH]c2c1C(=O)CCC2`, the inhibition is 2.56%.

Consider `O=C(Nc1ccc(Cl)cc1)Nc1ccccc1C(=O)O`, for which the inhibition was -1.73%.

Regarding `CCCCCCCCCCCC1=C(O)C(=O)C=C(O)C1=O`, the inhibition is 1.77%.

In the case of `Cc1ccc(S(=O)(=O)c2cc(O)ccc2O)cc1C`, the inhibition is 5.34%.

For `CN(CC(=O)Nc1ccc2c(c1)OCO2)S(=O)(=O)c1ccc2c(c1)CCC(=O)N2`, the inhibition is 2.93%.

With `C=CCOc1c(CNc2ccc(C(=O)O)cc2)cccc1OCC`, the inhibition was -3.36%.

For the compound `O=C(N/N=C/c1cccn1-c1cccc(C(=O)O)c1)Nc1ccccc1`, the inhibition is 7.06%.

With `O=C(c1ccc([N+](=O)[O-])cc1[N+](=O)[O-])N1CCCC1`, the inhibition was 2.34%.

On to `Cc1nc(NC(N)=S)sc1C(=O)Nc1ccccc1`, for which the inhibition is 14.8% (active).

Take `COc1ccccc1N1CCN(C(=O)c2coc(=O)c(Br)c2)CC1`: the inhibition was 2.74%.

Regarding `O=C1C(Cl)=C(Nc2ccccc2)C(=O)c2ccccc21`, the inhibition is -4.13%.

As for `CC1(C(=O)OCC(=O)Nc2ccc(C(N)=O)cc2)CC1(Cl)Cl` (stereo not drawn), the inhibition was -0.58%.

For the compound `N/C(=N\N=C\c1ccc(O)cc1O)N[N+](=O)[O-]`, the inhibition was 1.33%.

With `O=C1CCCC(O)=C1N=Nc1ccc(C(=O)O)cc1`, the inhibition was 13.3% (active).

As to `COc1cccc(C2=NOC(C(=O)Nc3cc(OC)c(OC)c(OC)c3)C2)c1` (stereo not drawn), the inhibition is -0.12%.

In the case of `Clc1ccc(-c2nnc(-c3ccco3)nc2N2CCCCC2)cc1`, the inhibition is -2.38%.

Regarding `Cc1ccc(NC(=O)CN2C(=O)S/C(=C\c3ccc(-c4cccc(C(=O)O)c4C)o3)C2=O)cc1C`, the inhibition is 15.4% (active).

Consider `COc1ccc(C(C(=O)NC(C)(C)C)N(Cc2ccc(C)cc2)C(=O)CCC(=O)Nc2cc(C)on2)cc1` (stereo not drawn), for which the inhibition is 5.39%.

Turning to `O=C(CSc1nnc(-c2ccccc2Cl)n1Cc1ccco1)Nc1ccc2c(c1)OCCO2`, the inhibition was -6.82%.

For the compound `Cc1cc(/C=C2\C(=O)NC(=O)N(Cc3ccccc3Cl)C2=O)c(C)n1-c1ccc(C(=O)O)cc1`, the inhibition was -0.15%.

For the compound `O=C(c1ccc2c(c1)OCO2)N1CCC2(CC1)OCCO2`, the inhibition was 5.09%.

`COc1ccc(NC(=O)C2=C(C)Nc3nc(CCCO)nn3C2c2ccc(OC)c(OC)c2)cc1` (stereo not drawn): the inhibition was 6.23%.

As to `Cc1cc(C)n2ncc(C(=O)Nc3ccc4c(c3)OCO4)c2n1`, the inhibition was 1.37%.

In the case of `CCN1CCN(C(=O)C23CCC(C)(C(=O)C2Br)C3(C)C)CC1` (stereo not drawn), the inhibition is 5.77%.

As for `Oc1cccc(/C=N/N(Cc2ccccc2)c2ccccc2)c1`, the inhibition was -0.56%.

For `CC(=O)Nc1ccc(Nc2nc(C)c([N+](=O)[O-])c(Nc3ccccc3)n2)cc1`, the inhibition is 5.98%.

`CCSC1=NCCN1C(=O)c1c(-c2ccccc2Cl)noc1C`: the inhibition is 4.4%.

As to `Cc1[nH]oc(=O)c1N=Nc1c(Cl)cccc1Cl`, the inhibition is 1.64%.

As to `COc1ccc(NC(=O)CN2CCN(CC(=O)Nc3ccccc3F)CC2)cc1OC`, the inhibition is -7.08%.

Regarding `Cc1nn(Cc2ccc([N+](=O)[O-])cc2)c(=O)n1N(C)c1ncc(C(F)(F)F)cc1Cl`, the inhibition is 13.8% (active).

For the compound `CN(C)S(=O)(=O)c1cccc(NC(=O)NCCCl)c1`, the inhibition is 8%.

`N#C/C(=C\c1ccc(Sc2ccccc2)o1)c1nc2ccccc2[nH]1`: the inhibition is -4.05%.

With `COc1ccc(C(=O)Nc2cc(C(F)(F)F)ccc2Cl)cc1OC`, the inhibition is 48.9% (active).

`O=C1N=c2ccccc2=C1c1sc(=S)n(NC(=O)c2ccccc2)c1O`: the inhibition was 13.4% (active).

`COC(=O)CSc1nc(N)c(C#N)c(-c2ccco2)c1C#N`: the inhibition is 21.7% (active).

For the compound `COc1cc(C(=O)O/N=C(\N)c2ccccn2)cc(OC)c1OC`, the inhibition was 13.3% (active).

`COC(=O)c1ccc(S(=O)(=O)N2CCC(O)CC2)n1C`: the inhibition is -2.92%.

For the compound `Cc1cc2c3ccccc3ncn2n1`, the inhibition was 4.82%.

Turning to `O=C(O)c1cccc(-n2cccc2/C=C2/NC(=O)N(c3cccc(Cl)c3)C2=O)c1`, the inhibition is 2.42%.

In the case of `COc1nc(N(CC(N)=O)S(=O)(=O)c2ccccc2)nc(C)c1Cl`, the inhibition was 4.56%.

For the compound `O=C(CN(CC1CCCO1)C(=O)CNS(=O)(=O)c1ccc(Cl)cc1)NCC1CCCO1` (stereo not drawn), the inhibition was -2.4%.

With `Cc1ccc(C(=O)C(OC(=O)CCC(=O)Nc2cccc(C)c2)c2ccccc2)cc1` (stereo not drawn), the inhibition is 14.9% (active).

In the case of `Nc1n[nH]c(C2CCCCC2)n1`, the inhibition was -2.96%.

Regarding `COc1cc(/C=C(\C#N)C(=O)NCC2CCCO2)ccc1OCC(=O)O` (stereo not drawn), the inhibition is -0.12%.

Values taken from PubChem BioAssay AID1376 (SRMLSC, 2008).
